Test results reported in PubChem BioAssay (NCI).
Compounds without any hit were thinned out: in the full panel of roughly 83,000, 20% have a hit.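 Results are percent growth after 48 hours of single-concentration exposure. 100 means growth as in untreated cells, lower positive values show inhibition; negative values down to -100 show cell death.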 Values without a mark were called inactive. The source made the active and inactive calls. The calls were made as follows: active = growth percent below 10; inactive = the rest.

Key:
Experiment in all cases: NCI-60 one-dose screen, 48 h (100 = growth as untreated, 0 = no growth, -100 = all killed)
Conditions in all cases: 10 µM unless noted
SK-MEL-2 melanoma = system: SK-MEL-2 melanoma
EKVX NSCLC = system: EKVX NSCLC
SN12C renal = system: SN12C renal
UO-31 renal = system: UO-31 renal
TK-10 renal = system: TK-10 renal
A498 renal = system: A498 renal
CCRF-CEM leukemia = system: CCRF-CEM leukemia
MOLT-4 leukemia = system: MOLT-4 leukemia
SR leukemia = system: SR leukemia
RPMI-8226 leukemia = system: RPMI-8226 leukemia
OVCAR-8 ovarian = system: OVCAR-8 ovarian
OVCAR-5 ovarian = system: OVCAR-5 ovarian
OVCAR-4 ovarian = system: OVCAR-4 ovarian
SK-OV-3 ovarian = system: SK-OV-3 ovarian
IGROV1 ovarian = system: IGROV1 ovarian
OVCAR-3 ovarian = system: OVCAR-3 ovarian
HS 578T breast = system: HS 578T breast
NCI/ADR-RES ovarian = system: NCI/ADR-RES ovarian

| Structure (SMILES) | growth (SK-MEL-2 melanoma) | growth (EKVX NSCLC) | growth (SN12C renal) | growth (UO-31 renal) | growth (TK-10 renal) [%] | growth (A498 renal) [%] | growth (CCRF-CEM leukemia) | growth (MOLT-4 leukemia) | growth (SR leukemia) | growth (RPMI-8226 leukemia) | growth (OVCAR-8 ovarian) | growth (OVCAR-5 ovarian) | growth (OVCAR-4 ovarian) | growth (SK-OV-3 ovarian) [%] | growth (IGROV1 ovarian) | growth (OVCAR-3 ovarian) | growth (HS 578T breast) | growth (NCI/ADR-RES ovarian) |
| --- | --- | --- | --- | --- | --- | --- | --- | --- | --- | --- | --- | --- | --- | --- | --- | --- | --- | --- |
| CCOc1cccc(Nc2nc(N)nc3[nH]c4ccc(O)cc4c23)c1 | 90.2% | 27.8% | 54.1% | 36.4% | 27.2 | 51 | 61.7% | 53.9% | 65.7% | 42.4% | 77.6% | 63.1% | 66.3% | 55.9 | 16.7% | 58.5% | 58.5% | 80.4% |
| CNCCCOc1c(Br)cc(CCNC(=O)/C(Cc2cc(Br)c(OC)c(Br)c2)=N/O)cc1Br | -54.7% (active) | 26.3% | -74% (active) | -44.9% (active) | 34.7 | 31.9 | -9.15% (active) | -17.4% (active) | -57% (active) | -30.7% (active) | 2.04% (active) | 36.2% | 14.3% | 37.2 | 6.03% (active) | -25.4% (active) | -17.9% (active) | 9.44% (active) |
| C[C@]12CC[C@@H]3c4ccc(O)c(N)c4CC[C@H]3[C@@H]1CC[C@@H]2O | 102% | 78.5% | 105% | 109% | 135 | 96 | 75.9% | 80.8% | 98.1% | 85.5% | 104% | 117% | 110% | 128 | – | 100% | 99.2% | 105% |
| C/C(=N/NC(=O)Cn1c2ccccc2c2ccncc21)c1cccs1 | 96.6% | 103% | 104% | 94.5% | 127 | 86.5 | 91.1% | 83.1% | 83.3% | 87.4% | 92.8% | 112% | 99.8% | 102 | 90.6% | 103% | 91.1% | 101% |
| CC(C(=O)O)N1C(N)=NNC1c1ccccc1O (configuration not stated) | 99.7% | 50.6% | 93.4% | 66.3% | 148 | 98.8 | 82.7% | 68.1% | 72.2% | 73.1% | 90.2% | 108% | 76.3% | 105 | 70.9% | 83% | 91.1% | 83.8% |
| COc1cc(-c2nc(N)n(CC(=O)Nc3ccc(/C(C)=N\O)cc3)n2)cc(OC)c1OC | 92.1% | 106% | 96% | 79.5% | 90.9 | 89.8 | 84.5% | 91.6% | 83% | 94.3% | 74.3% | 114% | 112% | 87.9 | 96.8% | 106% | 82.1% | 105% |
| CCN(CC)CCNc1ccc([N+](=O)[O-])c2sc3cc(Cl)ccc3c(=O)c12 | 82.1% | 78.9% | -19.3% (active) | -79.5% (active) | 66.9 | 73.5 | 12.9% | 29% | 9.3% (active) | 3.51% (active) | 3.32% (active) | 38.7% | -37.6% (active) | 86.3 | 15.1% | 71.5% | 80.2% | 33.9% |
| O=S(=O)(O)c1ccc(F)cc1 | 93.6% | 101% | 111% | 86.4% | 90.2 | 101 | 90.6% | 98.5% | 101% | 100% | 116% | 111% | 105% | 102 | – | 106% | 102% | 104% |
| COc1ccc(/C=C/C(=O)c2ccc(NC(=O)CSc3nnc(-c4cc(OC)c(OC)c(OC)c4)o3)cc2)cc1 | 37.7% | -2.83% (active) | -43.5% (active) | -85.3% (active) | 78.8 | 90.5 | -1.51% (active) | -25.9% (active) | -60.5% (active) | -43.7% (active) | -14.3% (active) | 7.48% (active) | -49.9% (active) | 85.2 | -39.2% (active) | -93.8% (active) | 45.3% | 3.13% (active) |
| CCC1S/C(=N\N=C(/C)c2ccco2)N(c2ccccc2)C1=O (configuration not stated) | 112% | 109% | 141% | 94.8% | 79.4 | 160 | -58.4% (active) | 78.7% | 92.4% | 60.4% | 106% | 105% | 98.4% | 135 | -17.1% (active) | – | 231% | 105% |
| COc1cc(/C=C\c2cc(/C=C\c3ccc(O)c(OC)c3)n(C(=O)CNc3ccccc3OC)n2)ccc1O | 61.2% | 91.6% | 75.4% | 46.4% | 113 | 105 | 45.2% | 58.6% | 2.38% (active) | 80.1% | 84.6% | 102% | 84.2% | 83.8 | 90.5% | 59.7% | 49.8% | 54.4% |
| COc1ccc(-c2nnc(SCC(=O)Nc3ccc(C(=O)/C=C/c4ccccc4)cc3)o2)cc1OC | 98% | 100% | 103% | 83.9% | 96.1 | 95.7 | 102% | 89.1% | 88.1% | 70.5% | 98.8% | 106% | 101% | 109 | 103% | 105% | 110% | 93.5% |
| COc1cc(/C=C2/Oc3cc4occc4c(OC)c3C2=O)ccc1OCC(=O)Nc1ccncc1 | 102% | 97.4% | 104% | 70.3% | 127 | 111 | 103% | 110% | 102% | 91.4% | 104% | 113% | 111% | 93.1 | – | 99.8% | 95.1% | 107% |
| COc1ccc2c(-c3ccc(F)cc3)c(C#N)c(=NC(C)=O)oc2c1 | 26.5% | 62.8% | 56.9% | 50.4% | 78.1 | 18.1 | 13.1% | 29.6% | 13.7% | 12.3% | 50.2% | 103% | 92.5% | 44.6 | 54% | 18.2% | 42.9% | 31.2% |
| O=C(CSc1nnc(-c2ccc(Cl)cc2)o1)Nc1ccc(C(=O)/C=C/c2ccccc2)cc1 | 92.9% | 98% | 95.5% | 80.1% | 93.7 | 95.7 | 86.1% | 93.1% | 60.4% | 68.7% | 97.3% | 106% | 101% | 117 | 95.7% | 108% | 101% | 88.1% |
| C=C1C(=O)O[C@H]2[C@H]1CC/C(C(=O)Nc1ccc(OC)c(C(N)=O)c1O)=C\CC[C@@]1(C)O[C@@H]21 | 71.3% | 73.4% | 61.1% | 37.8% | 22.6 | 78.3 | 3.64% (active) | 13.9% | 22.3% | 70.8% | 68.2% | 75.1% | 67.2% | 80.7 | 55.5% | 25.4% | 77.4% | 92.5% |
| COc1ccc2c(c1)OC(N(C(C)=O)C(C)=O)=C(C#N)C2c1ccc(F)cc1 (configuration not stated) | 25.1% | 47.9% | 51.5% | 45.8% | 71.2 | 12.8 | 10.9% | 28.7% | 12.4% | 3.13% (active) | 38.5% | 65.2% | 81.9% | 23.9 | 56.1% | 11.9% | 23.6% | 30.6% |
